Results from the supplement of paper PMC13380429.

Tested on: Vero E6 infected with SARS-CoV-2
Experiment: inhibition of SARS-CoV-2 cytopathic effect; higher = more antiviral protection, active = above 15
Conditions: 48 h

Measured: inhibition of SARS-CoV-2 cytopathic effect

NCC(CS(=O)(=O)O)c1ccc(Cl)cc1 (stereo not given) [saclofen]
inactive: 1 nM 0.43% | 8.33 nM 0.42% | 100 nM -1.16% | 833.33 nM 4.89% | 10000 nM 1.7%

O=C(c1ccc(Cl)cc1)N(Cc1ccccc1)C1CCCCC1
inactive: 1 nM -1.58% | 8.33 nM -1.87% | 100 nM 1.24% | 833.33 nM -0.21% | 10000 nM -2.35%

O=C(/C=C/C=C/c1ccc2c(c1)OCO2)N1CCCCC1 [piperine]
inactive: 1 nM -1.58% | 8.33 nM -1.88% | 100 nM -3.68% | 833.33 nM -2.45% | 10000 nM 5.15%

C=CC(=O)Nc1cccc(Nc2nc(Nc3ccc(NC4CN(CCF)C4)cc3OC)ncc2C(F)(F)F)c1
inactive: 1 nM 0.89% | 8.33 nM 1.87% | 100 nM 7.9% | 833.33 nM -5.81% | 10000 nM -24.6%

CC(ONC(=O)c1cc(C(F)(F)F)cc(C(F)(F)F)c1)C(=O)Nc1ccc(Cl)cc1 (stereo not given)
inactive: 1 nM 1.52% | 8.33 nM -0.64% | 100 nM 0.05% | 833.33 nM -2.31% | 10000 nM 5.49%

COc1cc(C(=O)NC2CCCNC2)cc(OC)c1OC (stereo not given) [troxipide]
inactive: 1 nM 0.11% | 8.33 nM -0.47% | 100 nM 1.46% | 833.33 nM -0.19% | 10000 nM 2.03%

O=S(=O)(c1cccc2c(O)nccc12)N1CCCNCC1 [hydroxyfasudil]
inactive: 1 nM -1.12% | 8.33 nM -1.29% | 100 nM -1.81% | 833.33 nM -2.35% | 10000 nM -0.71%

COc1ccc(-c2cc(=O)c3c(OC)c(OC)c(OC)c(OC)c3o2)cc1OC [nobiletin]
inactive: 1 nM -1.63% | 8.33 nM -2.18% | 100 nM -7.44% | 833.33 nM -2.1% | 10000 nM -0.29%

CCCNC(C)(C)COC(=O)c1ccccc1 [meprylcaine]
inactive: 1 nM 2.21% | 8.33 nM -2.34% | 100 nM -2.33% | 833.33 nM -1.75% | 10000 nM -5.76%

NC(=O)C1=CN([C@@H]2O[C@H](COP(=O)(O)OP(=O)(O)OC[C@H]3O[C@@H](n4cnc5c(N)ncnc54)[C@H](O)[C@@H]3O)[C@@H](O)[C@H]2O)C=CC1 [coenzyme-I]
inactive: 1 nM -3.2% | 8.33 nM -4.29% | 100 nM 1.16% | 833.33 nM 1.03% | 10000 nM 1.66%
